This is part of a sample that, as a whole, favours compounds with a hit. Of some 79,000 tested, about 15% had one in any assay. A number with no mark means an inactive call. Active and inactive are the calls of the source. Cut-off read from the data, not from the text of the source: active = growth inhibition above about 70%; inactive = the rest.
Legend:
[1] = NCI Yeast Anticancer Drug Screen. Data for the rad50 strain (AID 155);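 note: 0% = growth of vehicle-only cultures of the same strain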; settings: S. cerevisiae rad50 strain growth inhibition, active compounds read high
Procedure, shortened: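 Inhibition values express reduced yeast growth in compound-treated cultures relative to vehicle-treated controls.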

[2] = NCI Yeast Anticancer Drug Screen. Data for the mec2-1 strain (AID 157); settings: S. cerevisiae mec2-1 strain, active compounds read high
Procedure, shortened: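 Using mec2-1 yeast: add compound, measure growth, express inhibition versus vehicle-treated cultures.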

[3] = NCI Yeast Anticancer Drug Screen. Data for the sgs1 mgt1 strain (AID 161);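 note: 0% = growth of cultures given vehicle only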; settings: S. cerevisiae sgs1 mgt1 strain, active compounds read high
Procedure, shortened: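 Growth of a repair-deficient yeast mutant was monitored after compound treatment and expressed as inhibition relative to vehicle-treated cultures.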

[4] = NCI Yeast Anticancer Drug Screen. Data for the cln2 rad14 strain (AID 165);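 note: 0% = growth equal to vehicle treated cultures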; settings: S. cerevisiae cln2 rad14 strain, active compounds read high
Procedure, shortened: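 Yeast strain cln2 rad14, bearing defects in cell cycle control and DNA repair, serves as the test system; values reflect growth inhibition compared with vehicle.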

[5] = NCI Yeast Anticancer Drug Screen. Data for the bub3 strain (AID 167); settings: S. cerevisiae bub3 mutant strain, active compounds read high
Procedure, shortened: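 Steps: expose the mutant yeast strain to compound; grow alongside vehicle-treated cultures; measure growth; express inhibition against the vehicle cultures.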

[6] = NCI Yeast Anticancer Drug Screen. Data for the mlh1 rad18 strain (AID 175); settings: S. cerevisiae mlh1 rad18 strain growth inhibition, active compounds read high
Procedure, shortened: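 Steps: expose repair-defective yeast to compound; measure growth; express inhibition against vehicle-treated controls.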

[7] = at 5.0 µM (retest, dose inferred, filed as 0.5)
[8] = at 50.0 µM (retest, dose inferred, filed as 5.0)

Row | Structure (SMILES) | growth inhibition [1, 7] | growth inhibition [1, 8] | growth inhibition ([1]; at 50.0 µM) | growth inhibition [2, 7] | growth inhibition [2, 8] | growth inhibition ([2]; at 50.0 µM) | growth inhibition [3, 7] | growth inhibition [3, 8] | growth inhibition ([3]; at 50.0 µM) | growth inhibition [4, 7] | growth inhibition [4, 8] | growth inhibition ([4]; at 50.0 µM) | growth inhibition [5, 7] | growth inhibition [5, 8] | growth inhibition ([5]; at 50.0 µM) | growth inhibition [6, 7] | growth inhibition [6, 8] | growth inhibition ([6]; at 50.0 µM)
1 | CS/C(=N\N=C(/C)c1ccccn1)N1CCN(c2ccccn2)CC1 | 1% | 22% | 98.1% (active) | -1% | 14% | 82.2% (active) | -1% | 96% (active) | 98.6% (active) | -5% | 84% (active) | 64.2% | -7% | 94% (active) | 91.2% (active) | -8% | 98% (active) | 87.5% (active)
2 | CCOC(=O)C(=O)CC1=Nc2ccccc2SC(c2cccc(C)c2)C1 (configuration not stated) | 2% | 81% (active) | 91.9% (active) | -1% | 98% (active) | 92.9% (active) | 7% | 98% (active) | 99.2% (active) | -2% | 86% (active) | 50% | 12% | 98% (active) | 99.1% (active) | 2% | 97% (active) | 97.5% (active)
3 | CC(C)CCCC(C)C1CCC2C3CC=C4OC(=O)CCC4(C)C3CCC12C (configuration not stated) | -11% | 88% (active) | 83.4% (active) | -2% | 85% (active) | 91.8% (active) | -35% | 93% (active) | 76.2% (active) | -2% | 93% (active) | 85.2% (active) | -1% | 91% (active) | 86.3% (active) | -1% | 94% (active) | 90.6% (active)
4 | CN[C@@H](Cc1cccc2ccccc12)C(=O)N[C@@H](CC(C)C)B(O)O | 34% | 51% | 27.1% | 37% | 40% | 12.1% | 16% | 18% | 3.85% | 53% | 54% | 59.4% | 25% | 16% | 36.5% | 33% | 60% | 16.4%
5 | COc1ccc(C2c3cc4c(cc3OC(O)(CO)C2C(=O)O)OCO4)cc1 (configuration not stated) (tested in a mixture with another compound) | -6% | 86% (active) | 53.5% | -11% | 75% (active) | 81.3% (active) | -6% | 40% | 27.8% | -6% | 90% (active) | 37% | -18% | 95% (active) | 87% (active) | -8% | 89% (active) | 81.8% (active)
6 | O=C(Nc1cccc(C(F)(F)F)c1)O/N=C(/Cl)CCl | 3% | 100% (active) | 88.5% (active) | -19% | 100% (active) | 91.7% (active) | -51% | 99% (active) | 84.7% (active) | -8% | 100% (active) | 90.5% (active) | -38% | 100% (active) | 88.8% (active) | -9% | 100% (active) | 84.2% (active)
7 | CC(=O)SC(C[N+](=O)[O-])c1ccc2c(c1)OCO2 (configuration not stated) | 55% | 91% (active) | 91% (active) | 69% | 100% (active) | 93% (active) | 53% | 99% (active) | 93.5% (active) | 44% | 57% | 91.3% (active) | 63% | 96% (active) | 92.5% (active) | 59% | 97% (active) | 90.3% (active)
8 | O=C(O)/C=C/C(=O)c1ccccc1 | 7% | 76% (active) | 15.1% | 5% | 72% (active) | 57.5% | 3% | 66% | 46.3% | -3% | 13% | 3.6% | -6% | 71% (active) | 67.2% | 6% | 80% (active) | 72% (active)
9 | O=[N+]([O-])c1cc(Cl)cc(C(c2cc(Cl)cc([N+](=O)[O-])c2O)C(Cl)(Cl)Cl)c1O | 52% | 94% (active) | 97.7% (active) | 50% | 98% (active) | 98.4% (active) | 38% | 92% (active) | 98.1% (active) | 36% | 96% (active) | 97% (active) | 33% | 96% (active) | 97.2% (active) | 66% | 96% (active) | 98.3% (active)
10 | C/C(=N/NC(=S)Nc1cccc(C)c1)c1ccccn1 | 62% | 99% (active) | 80.2% (active) | 91% (active) | 99% (active) | 85.9% (active) | 75% (active) | 99% (active) | 88.3% (active) | 94% (active) | 99% (active) | 88.9% (active) | 96% (active) | 99% (active) | 90.3% (active) | 68% | 99% (active) | 91% (active)
11 | COc1ccc(N=NN2CCCC2)cc1 | 35% | 42% | 89.7% (active) | 25% | 27% | 92.5% (active) | 45% | 52% | 86.3% (active) | 46% | 56% | 89.7% (active) | 49% | 50% | 90.5% (active) | 14% | 33% | 91.2% (active)
12 | Cc1c(N)nc(C(CC(N)=O)NCC(N)C(N)=O)nc1C(=O)NC(C(=O)NC(C)C(O)C(C)C(=O)NC(C(=O)NCCc1nc(-c2nc(C(=O)NCCCNCCCc3ccccn3)cs2)cs1)C(C)O)C(OC1OC(CO)C(O)C(O)C1OC1OC(CO)C(O)C(OC(N)=O)C1O)c1cnc[nH]1 (configuration not stated) | 98% (active) | 99% (active) | 92.6% (active) | 97% (active) | 99% (active) | 93.4% (active) | 98% (active) | 99% (active) | 93.7% (active) | 90% (active) | 98% (active) | 90.3% (active) | 97% (active) | 98% (active) | 93.3% (active) | 98% (active) | 99% (active) | 92% (active)
13 | CCOC(=O)c1[nH]cnc1/N=N/c1nc(O)c(C#N)[nH]1 | 8% | 98% (active) | -5.65% | 3% | 99% (active) | 9.8% | -13% | 99% (active) | 6% | 6% | 99% (active) | 0.85% | -4% | 99% (active) | 1.55% | -6% | 99% (active) | -1.95%
14 | CCCCC#CCCOC(=O)C#CCCCC | 1% | 6% | 30% | 1% | 4% | 28.2% | 3% | 7% | -0.85% | 8% | 9% | 92% (active) | 3% | 12% | -21.3% | 0% | 3% | 3.25%
15 | COc1ccc(OC(C)=O)c2c1CCC=CC2=O | 14% | 93% (active) | 41.9% | 24% | 96% (active) | 41.9% | 18% | 93% (active) | 61.3% | 14% | 80% (active) | 57% | 22% | 92% (active) | 65.3% | 14% | 95% (active) | 74% (active)
16 | C[C@H](CCC(=O)O)[C@H]1CC[C@H]2[C@@H]3CC[C@@H]4C[C@H](O)CC[C@]4(C)[C@H]3C[C@H](O)[C@]12C | -14% | 95% (active) | 99.2% (active) | 1% | 98% (active) | 98.8% (active) | -1% | 97% (active) | 99.3% (active) | -34% | 98% (active) | 99.3% (active) | -16% | 99% (active) | 98.8% (active) | -11% | 98% (active) | 99% (active)
17 | O=C(O)CC/C(=N\Nc1ccccc1)C(=O)O | 3% | 96% (active) | 97.2% (active) | -2% | 90% (active) | 98% (active) | -8% | 84% (active) | 97.4% (active) | 6% | 98% (active) | 97% (active) | 1% | 93% (active) | 97.3% (active) | 5% | 93% (active) | 97% (active)
18 | C=C1CC(Cn2cc(C)c(=O)[nH]c2=O)(c2ccc(Cl)cc2)OC1=O (configuration not stated) | -7% | 82% (active) | 69.8% | -11% | 94% (active) | 73.1% (active) | -27% | 85% (active) | 74.2% (active) | 13% | 43% | 65% | 8% | 89% (active) | 78.3% (active) | 7% | 91% (active) | 85.3% (active)
19 | [N-]=[N+]=Nc1c([N+](=O)[O-])c(Cl)nc2ccccc12 | 27% | 95% (active) | 86% (active) | 22% | 99% (active) | 90.7% (active) | 34% | 99% (active) | 92% (active) | 11% | 87% (active) | 90.5% (active) | 50% | 99% (active) | 90.6% (active) | 36% | 98% (active) | 88.2% (active)

Reference: PubChem BioAssay (NCI)
